Assay results from PubChem BioAssay (NCI).
The panel holds about 83,000 compounds, 20% with a hit somewhere; the sample as a whole holds those more often.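 Testing used 96-well plates and a 48-hour single-concentration exposure. Example: -40 means 40% of the starting cells died.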 Unmarked numbers belong to inactive results. Activity calls are given as the source filed them. How the source made its calls: active means growth percent below 10; inactive means the rest.

How the values were obtained:
Test in all cases: NCI-60 one-dose screen, 48 h (100 = growth as untreated, 0 = no growth, -100 = all killed)
HCT-15 colon = details: 10 µM
HT29 colon = details: 10 µM
SNB-75 CNS = details: 10 µM
SNB-19 CNS = details: 10 µM
U251 CNS = details: 10 µM
PC-3 prostate = details: 10 µM
SK-MEL-5 melanoma = details: 10 µM
UACC-62 melanoma = details: 10 µM unless noted
LOX IMVI melanoma = details: 10 µM
SK-MEL-28 melanoma = details: 10 µM
SK-MEL-2 melanoma = details: 10 µM
EKVX NSCLC = details: 10 µM
SN12C renal = details: 10 µM
UO-31 renal = details: 10 µM
TK-10 renal = details: 10 µM unless noted
ACHN renal = details: 10 µM
CAKI-1 renal = details: 10 µM
A498 renal = details: 10 µM
CCRF-CEM leukemia = details: 10 µM
MOLT-4 leukemia = details: 10 µM

Row | SMILES | growth (HCT-15 colon) [%] | growth (HT29 colon) [%] | growth (SNB-75 CNS) [%] | growth (SNB-19 CNS) [%] | growth (U251 CNS) [%] | growth (PC-3 prostate) [%] | growth (SK-MEL-5 melanoma) | growth (UACC-62 melanoma) | growth (LOX IMVI melanoma) | growth (SK-MEL-28 melanoma) [%] | growth (SK-MEL-2 melanoma) | growth (EKVX NSCLC) [%] | growth (SN12C renal) [%] | growth (UO-31 renal) | growth (TK-10 renal) | growth (ACHN renal) [%] | growth (CAKI-1 renal) | growth (A498 renal) [%] | growth (CCRF-CEM leukemia) | growth (MOLT-4 leukemia)
1 | O=C(/C=C/C(=O)c1ccccc1)c1ccccc1 | 79.2 | 100 | 104 | 109 | 93.6 | 125 | 105% | 93.4% | 92.1% | 117 | 119% | 102 | 108 | 97.6% | 86.9% | 90.1 | 94.9% | 85.2 | 37.9% | 79.2%
2 | COC(=O)c1cccnc1 | 103 | 101 | 88.2 | 95.3 | 99.4 | 95.2 | 96.4% | 90.8% | 95.6% | 103 | 93.2% | 105 | 93.2 | 78.9% | 96.9% | 90.6 | 94.8% | 101 | 96.2% | 98.3%
3 | CCOC(=O)c1cc2cccc(OC)c2oc1=O | 97.3 | 113 | 99.5 | 105 | 105 | 106 | 105% | 89.8% | 104% | 116 | 74.9% | 107 | 107 | 105% | 110% | 117 | 132% | – | 91.7% | 89.9%
4 | Brc1cnc2ccccc2c1 | 101 | 102 | 106 | 95.5 | 103 | 97 | 106% | 93.4% | 101% | 113 | 100% | 103 | 98.4 | 78.2% | 102% | 98.2 | 97.7% | 99 | 108% | 101%
5 | Nc1ccc(N=Nc2ccc(O)cc2)c(N)n1 | 64.5 | 103 | 82.5 | 98.1 | 76.6 | 60.7 | 73.3% | 41% | 79.4% | 89.2 | 97.1% | 67.6 | 72.8 | 34.7% | 93.7% | 26.3 | 39.1% | – | 37.4% | 46.1%
6 | Oc1ccc(Cc2ccccc2)c2cccnc12 | 29.2 | 84.3 | 21.3 | 19.6 | 12.6 | 23.4 | 3.49% (active) | -14% (active) | 4.75% (active) | 32.2 | 12.1% | 28.3 | 20.5 | -14.4% (active) | 9.22% (active) | 11.5 | -6.16% (active) | – | 1.19% (active) | 3.7% (active)
7 | O=C1C[C@H](c2ccccc2)[C@H](c2ccccc2)C1 | 102 | 105 | 91.8 | 96.1 | 103 | 79.4 | 104% | 90.2% | 102% | 109 | 93% | 106 | 98.7 | 81.9% | 94.2% | 102 | 89.7% | – | 95.1% | 94.9%
8 | O=c1[nH]n(-c2ccccc2)c(=O)cc1Cl | 120 | 110 | 95.2 | 98.9 | 109 | 97.3 | 102% | 87.3% | 96% | 117 | 104% | 110 | 93.3 | 84.7% | 102% | 98.5 | 121% | 108 | 106% | 95.4%
9 | O=C1C=CC2=C3c4cc(O)c(O)cc4CC3(O)COC2=C1O (stereo not drawn) | 105 | 100 | 88 | 104 | 105 | 93.7 | 138% | 98.1% | 99.2% | 119 | 87.3% | 101 | 104 | 86.6% | 101% | 111 | 111% | 99.1 | 104% | 103%
10 | N#CC1(Nc2ccc3c4c(cccc24)CC3)CCCCC1 | 106 | 89.1 | 78.6 | 107 | 99.8 | 90.8 | 91.6% | 106% | 97.6% | 103 | 90.3% | 102 | 92.7 | 55.6% | 102% | 101 | 74.8% | – | 59% | 70.1%
11 | S=C(Nc1ccccc1)N1CCCCC1 | 105 | 102 | 99.5 | 111 | 96.2 | 96.4 | 97% | 90.5% | 96.6% | 103 | 98% | 105 | 102 | 88.4% | 109% | 94.5 | 94.6% | 77.6 | 102% | 98%
12 | Cc1ncc(C#N)c(N)n1 | 100 | 112 | 77.8 | 102 | 100 | 90 | 89.9% | 99.7% | 100% | 102 | 106% | – | 103 | 85.7% | 109% | 121 | 92.9% | 87.1 | 126% | 102%
13 | Cc1cc(C(C)(C)C)cc(C)c1Br | 109 | 113 | 94.6 | 106 | 113 | 75.3 | 111% | 108% | 96.1% | 109 | 105% | 100 | 100 | – | 113% | 104 | 93.5% | 104 | 92.2% | 99%
14 | CC(O)COc1ccc(-c2ccccc2)cc1 (stereo not drawn) | 96.3 | 116 | 102 | 98.4 | 99.7 | 101 | 99.1% | 92.4% | 101% | 103 | 108% | 93.6 | 101 | – | 106% | 103 | 91.9% | 78.7 | 95.4% | 121%
15 | C#CC(C(C)C)N(CCO)CCCC (stereo not drawn) | 94.9 | 117 | 83.6 | 107 | 97.7 | 94.7 | 100% | 107% | 107% | 101 | 111% | – | 102 | 96.8% | 107% | 100 | 102% | 88.8 | 95.6% | 107%
16 | O=C1C=C(Nc2ccc([N+](=O)[O-])cc2)c2ccccc2C1=O | 31.2 | 99.4 | 42.9 | 52.8 | 28.5 | 23.9 | 11.7% | 17.7% | 9.66% (active) | 50.3 | -7.97% (active) | – | 39.8 | 30% | 80.4% | 45.8 | 67.9% | 40.6 | 38.9% | 28.5%
17 | CCC(C#N)(CC)c1ccccc1 | 90.6 | 110 | 84.6 | 99.5 | 109 | 102 | 98.6% | 89.5% | 97.9% | 108 | 105% | 105 | 98 | – | 108% | 103 | – | 111 | 102% | 107%
